Measured values: PubChem BioAssay (NCATS)
Records with an inconclusive call do not appear. A call without a number means that no potency is given here. The source made the active and inactive calls. Calls come from the whole dose curve; as a rule, active = well fitted cell-killing curve with a large enough effect; inconclusive = small, poorly fitted or top-dose-only effect, or effect the other way; inactive = no such curve, though single readings can be large or run the other way.

Assay: Quantitative High-Throughput drug screen in 47 multiple myeloma cell lines against the NCATS MIPE library collection: OCIMY1_PLB cell viability assay (AID 1918979); note: nearly all actives have a fitted effect of over 35% in size
Details: OCI-MY1 myeloma viability, CellTiter-Glo ATP, 48 h; series mostly up to 45.8 µM
Excerpt: PI: Beverly A. Mock Ph.D.
Laboratory of Cancer Biology and Genetics,
Center for Cancer Research, National Cancer Institute,
National Institute of Health, Bethesda, Maryland
Drug resistance and disease progression are common in multiple myeloma (MM) patients, underscoring the need for new therapeutic combinations. […] We hypothesized that effective combinations would reduce MYC expression and enhance p16 activity. […] These preclinical data identify potentially useful drug combinations for evaluation in drug-resistant MM and reveal potential mechanisms of combined drug sensitivity.
Described herein is the primary MIPE qHTS used to cherrypick compounds. Validated compounds were then further tested for potential synergistic activiy.
[1] Peat TJ, Gaikwad SM, Dubois W, Gyabaah-Kessie N, Zhang S, Gorjifard S, Phyo Z, Andres M, Hughitt VK, Simpson RM, Miller MA, Girvin AT, Taylor A, Williams D, D'Antonio N, Zhang Y, Rajagopalan A, Flietner E, Wilson K, Zhang X, Shinn P, Klumpp-Thomas C, McKnight C, Itkin Z, Chen L, Kazandijian D, Zhang J, Michalowski AM, Simmons JK, Keats J, Thomas CJ, Mock BA. Drug combinations identified by high-throughput screening promote cell cycle transition and upregulate Smad pathways in myeloma. Cancer Lett. 2023 Aug 1;568:216284. doi: 10.1016/j.canlet.2023.216284. Epub 2023 Jun 24. PMID: 37356470; PMCID: PMC10408729.
SEQUENCE No. (e.g., 1, 2, 3, etc.); […] (e.g., Cells, Incubation, Reagent, etc.); VALUE and DESCRIPTION.
1; Cells; 5 uL; white, solid bottom 1536-well Greiner assay plate.
2; Compounds; 23 nL; Kalypsis pin tool (Wako USA) equipped with a 1536-well pin head to transfer to the assay plates.
3; Incubation; 48 hours; 37C incubation.
4; Reagent;5uL; CellTiter Glo (Promega).
5; Detector; 425V; Luminescence; Viewlux PerkinElmer.
NOTES (numbers refer to Sequence numbers above)
1. The cell-based screening methods employed in this study were like those previously published. Briefly, the corresponding myeloma cell lines were screened in 1,536-well plates with 500 cells, 5-uL per well for inhibition of cell viability (assessed by measuring ATP levels with CellTiterGlo).
2. NCATS MIPE 4.0 library of approved and investigational drugs were added using the Kalypsis pin tool. Wells treated with DMSO only for 100% viability and media only for 0% viability were used as controls.
3. The assay plates were covered and incubated for 48 hours in a 37C, 5% CO2 incubator with controlled humidity.
4. After 48 hours, CellTilter-GloTM luminescent substrate mix (Promega) reagent was added to the assay plate and plates we incubated for 5 min at room temperature.
5. Signal was measured as median relative luminescence units on a ViewLux (PerkinElmer) multiplate reader.
[1] Heske CM, Davis MI, Baumgart JT, Wilson K, Gormally MV, Chen L, Zhang X, Ceribelli M, Duveau DY, Guha R, Ferrer M, Arnaldez FI, Ji J, Tran HL, Zhang Y, Mendoza A, Helman LJ, Thomas CJ. Matrix Screen Identifies Synergistic Combination of PARP Inhibitors and Nicotinamide Phosphoribosyltransferase (NAMPT) Inhibitors in Ewing Sarcoma. Clin Cancer Res. 2017 Dec 1;23(23):7301-7311. doi: 10.1158/1078-0432.CCR-17-1121. Epub 2017 Sep 12. PMID: 28899971; PMCID: PMC6636827.
Potency is the fitted concentration of half-maximal effect.

Compound | Potency
CN1CC(=O)NC1=NC(=O)Nc1cccc(Cl)c1 | 26.4 µM (active)
O=C1CCCC(=O)C1C(=O)c1ccc(C(F)(F)F)cc1[N+](=O)[O-] | inactive
CCC=CC[C@H]1C(=O)CC[C@@H]1CC(=O)OC | inactive
Nc1ccc(-c2ccc3ncc4ccc(=O)n(-c5cccc(C(F)(F)F)c5)c4c3c2)cn1 | 0.0235 µM (active)
COc1cc2c(cc1OC)[C@@H]1Cc3ccc(OC)c(OC)c3CN1CC2 | inactive
CCOc1ccccc1N=Nc1c(C)[nH]n(-c2nc(-c3ccccc3)cs2)c1=O | 7.43 µM (active)
CCC(=O)NCC[C@@H]1CCc2ccc3c(c21)CCO3 | inactive
CC[C@]1(O)C[C@H]2CN(CCC3=c4ccccc4=N[C]3[C@@](C(=O)OC)(c3cc4c(cc3OC)N(C)[C@H]3[C@@](O)(C(N)=O)[C@H](O)[C@]5(CC)C=CCN6CC[C@]43[C@@H]65)C2)C1 | 0.662 µM (active)
NCC1CCC(C(=O)O)CC1 (stereo not given) | inactive
C[C@]12CCC3=C4CCC(=O)C=C4CC[C@@H]3[C@H]1CC[C@@]2(O)CC#N | inactive
CC[C@H](C=C[C@@H](C)[C@H]1CC[C@H]2[C@@H]3CC=C4C[C@@H](O)CC[C@]4(C)[C@@H]3CC[C@]12C)C(C)C | inactive
COc1nccc(-c2c(-c3ccc(F)cc3)ncn2C2CCC(O)CC2)n1 (stereo not given) | inactive
CCC(=C(c1ccc(O)cc1)c1ccc(OCCNC)cc1)c1ccccc1 | 23.5 µM (active)
CC(=O)O[C@]1(C(C)=O)CC[C@H]2[C@@H]3C=C(Cl)C4=CC(=O)[C@@H]5C[C@H]5[C@]4(C)[C@@H]3CC[C@@]21C | inactive
C[C@]12C=CC(=O)C=C1CC[C@@H]1[C@@H]2[C@@H](O)C[C@@]2(C)[C@@H]1CC[C@]2(O)C(=O)CO | inactive
CC(C)(O)CC(=O)NCCn1ccc2ncnc(Nc3ccc(Oc4cccc(C(F)(F)F)c4)c(Cl)c3)c21 | inactive
Fc1ccc(CNc2ncnc3ccc(F)cc23)cc1 | 14.8 µM (active)
C[C@@H]1CC=CC=CC=CC=C[C@@H](O[C@@H]2O[C@H](C)[C@@H](O)[C@H](N)[C@H]2O)C[C@@H]2O[C@](O)(C[C@@H](O)C[C@@H]3O[C@@H]3C=CC(=O)O1)C[C@H](O)[C@@H]2C(=O)O | 9.35 µM (active)
COc1ccc(-c2cc(=O)c3c(O)cc(O[C@@H]4O[C@H](CO[C@@H]5O[C@@H](C)[C@H](O)[C@@H](O)[C@@H]5O)[C@@H](O)[C@H](O)[C@@H]4O)cc3o2)cc1O | inactive
CN1c2ccccc2C(=O)N2CCc3c([nH]c4ccccc34)C21 (stereo not given) | inactive

Compound | Potency
CCOC(=O)N1CCN([N+]([O-])=NOc2cc(ON=[N+]([O-])N3CCN(C(=O)OCC)CC3)c([N+](=O)[O-])cc2[N+](=O)[O-])CC1 | 7.43 µM (active)
CC(NCCc1ccc(O)cc1)C(O)c1ccc(O)cc1 (stereo not given) | inactive
O=C(c1ccc(C(=O)N2CCC(N3CCCC3)CC2)c(Nc2ccccc2)c1)N1CCC(N2CCCC2)CC1 | inactive
CC1(C)OC2CC3C4CC(F)C5=CC(=O)C=CC5(C)C4C(O)CC3(C)[C@]2(C(=O)CO)O1 (stereo not given in full) | inactive
CC(=O)NCCC(=O)N[C@@H](CCC(N)=O)C(=O)N[C@@H](CO)C(=O)N[C@@H](CCC(N)=O)C(=O)N[C@@H](CCC(N)=O)C(=O)N[C@H](C(=O)N[C@@H](Cc1ccccc1)C(=O)N[C@]1(C)CCCCCCC=CCCC[C@@](C)(C(=O)N[C@@H](CCC(N)=O)C(=O)N[C@@H](CC(N)=O)C(N)=O)NC(=O)[C@H](CC(C)C)NC(=O)[C@H](CC(C)C)NC(=O)[C@@H](CCCNC(=N)N)NC(=O)[C@H](Cc2c[nH]c3ccccc23)NC(=O)[C@H](CC(C)C)NC(=O)[C@H](CC(N)=O)NC1=O)[C@H](C)O | 20.9 µM (active)
C#CCN(C)CC1=Cc2ccccc2Oc2ccccc21 | inactive
CCNC(=O)Nc1ccc(Oc2ncnc(N)c2C=NOC)cc1Cl | 23.5 µM (active)
Nc1ncnc2c1ncn2[C@@H]1O[C@H](CO)[C@@H](O)[C@@H]1O | inactive
N#CC(c1ccnc(NCCc2cccnc2)n1)c1nc2ccccc2s1 (stereo not given) | inactive
NS(=O)(=O)c1cc(Cl)c(Cl)c(S(N)(=O)=O)c1 | inactive
CN(C)CC[C@H](CSc1ccccc1)Nc1ccc(S(=O)(=O)NC(=O)c2ccc(N3CCN(Cc4ccccc4-c4ccc(Cl)cc4)CC3)cc2)cc1[N+](=O)[O-] | 3.72 µM (active)
CN[C@@H]1[C@@H](O)[C@@H](O[C@@H]2[C@@H](O)[C@H](O[C@H]3O[C@H](CN)[C@@H](O)[C@H](O)[C@@H]3O)[C@@H](N)C[C@@H]2NC(=O)[C@@H](O)CN)OC[C@]1(C)O | inactive
NC(=O)c1ccc(N(C(N)=O)c2c(F)cccc2F)nc1-c1ccc(F)cc1F | inactive
CCN1CCN(c2ccc(Nc3cc(N(C)C(=O)Nc4c(Cl)c(OC)cc(OC)c4Cl)ncn3)cc2)CC1 | inactive
O=C1Nc2ccc(I)cc2C1=Cc1cc(Br)c(O)c(Br)c1 | inactive
CCOC(=O)N1c2ccc(C(F)(F)F)cc2[C@@H](N(Cc2cc(C(F)(F)F)cc(C(F)(F)F)c2)C(=O)OC)C[C@H]1CC | 16.6 µM (active)
NC(=O)c1ncn([C@@H]2O[C@H](CO)[C@@H](O)[C@@H]2O)n1 | inactive
N#CC1(c2cccc(C(=O)Nc3cc(Oc4ccc5nc(NC(=O)C6CC6)sc5n4)ccc3F)c2Cl)CC1 | 0.332 µM (active)
Cn1cnc(-c2cc3nccc(Oc4ccc(NC(=S)NC(=O)Cc5ccccc5)cc4F)c3s2)c1 | inactive
CC1(C)C(N(O)C(=O)Nc2ccc(Cl)cc2)N(c2ccc(Cl)cc2)C(=O)N1CC(=O)NN=CC=Cc1ccc([N+](=O)[O-])o1 (stereo not given) | 8.33 µM (active)
